# Results from ChEMBL document CHEMBL3988442, “University of Dundee, Small-Polar-MMV Screening Library” (2021).
# Target: T1, Methionyl-tRNA synthetase, putative (Leishmania donovani (strain BPK282A1)) (UniProt E9BF75)
# T1 sequence (whole entry): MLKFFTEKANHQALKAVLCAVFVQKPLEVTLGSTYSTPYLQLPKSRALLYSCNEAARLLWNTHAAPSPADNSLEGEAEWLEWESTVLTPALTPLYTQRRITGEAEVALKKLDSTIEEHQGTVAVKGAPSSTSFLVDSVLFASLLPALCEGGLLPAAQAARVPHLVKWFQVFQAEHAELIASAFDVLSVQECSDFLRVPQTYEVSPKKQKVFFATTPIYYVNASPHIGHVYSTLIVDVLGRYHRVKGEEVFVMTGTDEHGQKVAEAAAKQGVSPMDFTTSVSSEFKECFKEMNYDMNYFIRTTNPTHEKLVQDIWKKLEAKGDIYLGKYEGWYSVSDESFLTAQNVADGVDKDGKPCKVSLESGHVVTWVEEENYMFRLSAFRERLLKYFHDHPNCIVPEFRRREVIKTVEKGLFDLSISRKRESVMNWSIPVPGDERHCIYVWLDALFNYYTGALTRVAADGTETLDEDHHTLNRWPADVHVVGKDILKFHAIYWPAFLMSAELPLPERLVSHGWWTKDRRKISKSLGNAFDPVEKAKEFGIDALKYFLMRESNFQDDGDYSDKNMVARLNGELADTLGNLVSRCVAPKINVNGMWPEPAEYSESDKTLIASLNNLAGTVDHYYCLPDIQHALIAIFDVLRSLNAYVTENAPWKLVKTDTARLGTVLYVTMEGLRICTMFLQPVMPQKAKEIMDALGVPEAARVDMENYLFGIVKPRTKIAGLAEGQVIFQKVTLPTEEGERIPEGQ
# Test: Leishmania donovani Methionine tRNA synthetase (LdMetRS):v7. Dose response assay
# Type: functional
# Design: conc 80 nM, time 150 minutes
compound,measurement,setting,value
Cc1cc(Nc2ncccc2S(N)(=O)=O)cc(C(F)(F)F)c1,PXC50,MAX_EFFECT 10.97804391,< 4
Cn1ncc2c(NCCO)nc(NCCc3ccccc3)nc21,PXC50,MAX_EFFECT 11.85185185,< 4
OCCCNc1nccc(Nc2ccc(F)c(F)c2)n1,PXC50,MAX_EFFECT 15.09433962,< 4
Clc1cc(Cl)cc(CNC2COC2)c1,PXC50,MAX_EFFECT 15.10516252,< 2.7
c1ccc(-c2nc(N3CCOCC3)c3sccc3n2)cc1,PXC50,MAX_EFFECT 16.2962963,< 4
COc1ccccc1NC(=O)Nc1nn(C)c2cccc(OC)c12,PXC50,MAX_EFFECT 17.77777778,< 4
CC(NCc1cc(Cl)cc(Cl)c1)C1CCS(=O)(=O)CC1 (configuration not stated),PXC50,MAX_EFFECT 19.31166348,< 2.7
Cc1cnn(C)c1CNCc1cc(Cl)cc(Cl)c1,PXC50,MAX_EFFECT 20.07648184,< 2.7
COc1ccccc1NC(=O)NC1CCCCC1,PXC50,MAX_EFFECT 21.47001934,< 4
Clc1cc(Cl)cc(CNCc2cccnc2)c1,PXC50,MAX_EFFECT 23.51816444,< 2.7
Cc1cc(CNCc2cc(Cl)cc(Cl)c2)no1,PXC50,MAX_EFFECT 24.66539197,< 2.7
CC(NCc1cc(Cl)cc(Cl)c1)C1CCCN(C(=O)OC(C)(C)C)C1 (configuration not stated),PXC50,MAX_EFFECT 36.52007648,< 2.7
C[C@H](CO)Nc1ccnc(Nc2cccc(C(F)(F)F)c2)n1,PXC50,MAX_EFFECT 43.93063584,< 4
Cn1ncc2c(NC3CC3)nc(Nc3ccc(F)c(F)c3)nc21,PXC50,MAX_EFFECT 47.9245283,< 4
Cn1ncc2c(NCCO)nc(Nc3cccc(Cl)c3)nc21,PXC50,"BOTTOM 2.482705833, HILLSLOPE 1.074607965, MAX_EFFECT 81.43133462, TOP 87.71460066",5.07
Cn1ncc2c(NC3CCC3)nc(Nc3ccc(F)c(F)c3)nc21,PXC50,"BOTTOM 4.327233824, HILLSLOPE 1.310483513, MAX_EFFECT 62.26415094, TOP 64.55009742",5.13
Cn1ncc2c(NC3CCCC(O)C3)nc(Nc3ccc(F)c(F)c3)nc21 (configuration not stated),PXC50,"BOTTOM 4.828241924, HILLSLOPE 1.003842691, MAX_EFFECT 77.73584906, TOP 90.35664451",4.76
Cn1ncc2c(NCCO)nc(Nc3cccc(F)c3)nc21,PXC50,"BOTTOM 8.925751042, HILLSLOPE 1.252459196, MAX_EFFECT 66.66666667, TOP 81.92338456",4.47
C[C@H](CO)Nc1ccnc(Nc2ccc(F)c(F)c2)n1,PXC50,"BOTTOM -1.459719323, HILLSLOPE 0.865053746, MAX_EFFECT 69.36416185, TOP 100.0",4.44
OCCNc1ccnc(Nc2cccc(C(F)(F)F)c2)n1,PXC50,"BOTTOM -3.630779809, HILLSLOPE 0.738811655, MAX_EFFECT 60.88631985, TOP 100.0",4.28
OCCNc1nccc(Cl)n1,PXC50,MAX_EFFECT 0.560747664,< 4
Cc1noc(CCNc2nc(NCCO)c3cnn(C)c3n2)n1,PXC50,MAX_EFFECT 0.580270793,< 4
c1ccc(-c2nc(-n3cnnc3)c3ccccc3n2)cc1,PXC50,MAX_EFFECT 0.740740741,< 4
CN(CCO)c1ccnc(Cl)n1,PXC50,MAX_EFFECT 1.682242991,< 4
Cn1cc(C(=O)N2CCc3ccccc32)c2ccccc21,PXC50,MAX_EFFECT 1.851851852,< 4
NS(=O)(=O)c1cccn2c1nc1cccnc12,PXC50,MAX_EFFECT 1.851851852,< 4
COc1cccc(NC(=O)Nc2ccccc2OC)c1,PXC50,MAX_EFFECT 2.056074766,< 4
CN(C)CCNc1nc(NCCO)c2cnn(C)c2n1,PXC50,MAX_EFFECT 2.277039848,< 4
C[C@@H](CO)Nc1ccnc(Cl)n1,PXC50,MAX_EFFECT 3.177570093,< 4
OCCNc1ccnc(Cl)n1,PXC50,MAX_EFFECT 3.551401869,< 4
Cn1ncc2c(NCCO)nc(NCCO)nc21,PXC50,MAX_EFFECT 3.795066414,< 4
C[C@H](CO)Nc1nccc(Cl)n1,PXC50,MAX_EFFECT 4.672897196,< 4
COc1ccc(Nc2ncccc2S(N)(=O)=O)cc1C(F)(F)F,PXC50,MAX_EFFECT 5.780346821,< 4
Cn1c(NC(=O)Nc2ccccc2Cl)nc2ccccc21,PXC50,MAX_EFFECT 5.925925926,< 4
CN1CCN(c2nc(NCCO)c3cnn(C)c3n2)CC1,PXC50,MAX_EFFECT 6.165703276,< 4
COc1ccccc1NC(=O)Nc1ccn(C)n1,PXC50,MAX_EFFECT 6.168224299,< 4
C[C@@H](CO)Nc1nccc(Cl)n1,PXC50,MAX_EFFECT 6.91588785,< 4
Cn1ncc2c(NCCO)nc(NCC3CCCO3)nc21 (configuration not stated),PXC50,MAX_EFFECT 7.969639469,< 4
CN1CCC(CNCc2cc(Cl)cc(Cl)c2)CC1,PXC50,MAX_EFFECT 8.986615679,< 2.7
COc1ccccc1CNC(=O)Nc1ccccc1OC,PXC50,MAX_EFFECT 9.158878505,< 4
Cn1ncc2c(NCCO)nc(N3CCCCC3)nc21,PXC50,MAX_EFFECT 10.78998073,< 4
FC(F)(F)CCNCc1cc(Cl)cc(Cl)c1,PXC50,MAX_EFFECT 11.28107075,< 2.7
Clc1cc(Cl)cc(NC2COC2)c1,PXC50,MAX_EFFECT 18.9292543,< 2.7
COc1cccc(NC(=O)N2CCOc3ccccc32)c1,PXC50,MAX_EFFECT 19.53578337,< 4
Clc1cc(Cl)cc(CNCc2ncc[nH]2)c1,PXC50,MAX_EFFECT 20.45889101,< 2.7
Clc1cc(Cl)cc(CNCc2c[nH]cn2)c1,PXC50,MAX_EFFECT 24.66539197,< 2.7
C[C@H](CO)Nc1ccnc(Nc2cccc(F)c2)n1,PXC50,MAX_EFFECT 26.58959538,< 4
COc1ccccc1NC(=O)NCC1CCCCC1,PXC50,MAX_EFFECT 34.20560748,< 4
COc1ccncc1NC(=O)N1CCCc2ccccc21,PXC50,MAX_EFFECT 36.98113208,< 4
CCNc1nc(C#N)nc(Nc2ccccc2)n1,PXC50,MAX_EFFECT 38.88888889,< 4
C[C@@H](CO)Nc1ccnc(Nc2ccc(F)c(F)c2)n1,PXC50,MAX_EFFECT 40.46242775,< 4
Clc1cc(Cl)cc(CNCc2ccccn2)c1,PXC50,MAX_EFFECT 45.69789675,< 2.7
NS(=O)(=O)c1cccnc1Nc1ccc(F)c(F)c1,PXC50,MAX_EFFECT -0.759013283,< 4
Cn1ncc2c(NCCO)nc(Nc3ccc(F)cc3)nc21,PXC50,"BOTTOM 3.895127381, HILLSLOPE 1.044427324, MAX_EFFECT 67.40740741, TOP 80.2965153",4.65
CC(C)C[C@H](N)COc1ccccc1-c1ccno1,PXC50,MAX_EFFECT 9.594882729,< 4
same,PXC50,MAX_EFFECT 10.97308489,< 4
CC(O)c1ccc(Cl)cc1Cl (configuration not stated),PXC50,MAX_EFFECT 7.559395248,< 3
same,PXC50,MAX_EFFECT 15.39923954,< 3
CS(=O)(=O)N1CCN(c2ccc3ccc(C(=O)NCCN4CCc5ccccc5C4)cn23)CC1,PXC50,"BOTTOM 9.287524867, HILLSLOPE 2.626114762, MAX_EFFECT 78.976234, TOP 76.44379257",4.95
same,PXC50,"BOTTOM -0.296501823, HILLSLOPE 1.63582329, MAX_EFFECT 73.68421053, TOP 78.31707036",5.09
Nc1noc2ccc(-c3cnc4ccc(NCCN5CCOCC5)nn34)cc12,PXC50,MAX_EFFECT -0.438596491,< 4
same,PXC50,MAX_EFFECT -1.041666667,< 4
